# Experimental data published in the supplement of paper PMC4022240.
# ± gives the standard deviation.
# T1: HaloTag-ATRX ADD domain (163-292)
# T1 chain: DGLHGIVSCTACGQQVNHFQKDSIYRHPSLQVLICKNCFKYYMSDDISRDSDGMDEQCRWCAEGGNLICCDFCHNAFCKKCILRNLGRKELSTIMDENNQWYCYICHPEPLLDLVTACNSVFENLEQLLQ
# Columns and labels:
# Assay in all cases: peptide microarray binding signal (635 nm), min-max normalized on array (fraction of array maximum); higher = stronger binding
# [1] = target: T1, HaloTag-ATRX ADD domain (163-292)
# Description: (§1)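 Histone 13-mer peptides were synthesized as cellulose conjugates with a C-terminal 20-atom PEG linker and printed in triplicate on nitrocellulose. The sequence given is the unmodified backbone; PTMs (Kme1/2/3, Kac, Sph/Tph, Rme/Rme2a/Rme2s, Rcit) are listed in the label and the 'peptide modifications' condition. Slides were probed at 4 °C for 1 h with biotin-labelled (HQ)5-HaloTag reader fusions (ATRX-ADD, ING2-PHD) then streptavidin-Alexa647, or with rabbit histone antibodies then anti-rabbit Alexa647. The mean 635 nm signal of the triplicate spots was scaled 0-1 between the lowest and highest values on each array.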
# [2] = target: HaloTag-ING2 PHD (mouse Ing2 200-280)
# Description: as §1
# [3] = target: anti-H3K4me3 antibody ab8580
# Description: as §1
# [4] = target: anti-H3K9me3 antibody ab8898
# Description: as §1
# [5] = peptide region: H3 1-13, peptide modifications: H3T6ph H3R8me2a, binder concentration: 1:2,000 dilution
# [6] = peptide region: H3 1-13, peptide modifications: H3T6ph H3R8me2a, binder concentration: 1:10,000 dilution
# [7] = peptide region: H3 1-13, peptide modifications: H3T3ph, binder concentration: 1:2,000 dilution
# [8] = peptide region: H3 1-13, peptide modifications: H3T3ph, binder concentration: 1:10,000 dilution
# [9] = peptide region: H3 5-17, binder concentration: 1:2,000 dilution
# [10] = peptide region: H3 5-17, binder concentration: 1:10,000 dilution
# [11] = peptide region: H3 1-13, peptide modifications: H3T6ph H3R8cit, binder concentration: 1:2,000 dilution
# [12] = peptide region: H3 1-13, peptide modifications: H3T6ph H3R8cit, binder concentration: 1:10,000 dilution
# [13] = peptide region: H3 1-13, peptide modifications: H3T6ph, binder concentration: 1:2,000 dilution
# [14] = peptide region: H3 1-13, peptide modifications: H3T6ph, binder concentration: 1:10,000 dilution
# [15] = peptide region: H3 1-13, peptide modifications: H3T6ph H3K9me2, binder concentration: 1:2,000 dilution
# [16] = peptide region: H3 1-13, peptide modifications: H3T6ph H3K9me2, binder concentration: 1:10,000 dilution
# [17] = peptide region: H3 1-13, peptide modifications: H3T3ph H3K4me2, binder concentration: 1:2,000 dilution
# [18] = peptide region: H3 1-13, peptide modifications: H3T3ph H3K4me2, binder concentration: 1:10,000 dilution
# [19] = peptide region: H3 1-13, peptide modifications: H3T6ph H3K9ac, binder concentration: 1:2,000 dilution
# [20] = peptide region: H3 1-13, peptide modifications: H3T6ph H3K9ac, binder concentration: 1:10,000 dilution
# [21] = peptide region: H3 1-13, peptide modifications: H3T3ph H3K9me2, binder concentration: 1:2,000 dilution
# [22] = peptide region: H3 1-13, peptide modifications: H3T3ph H3K9me2, binder concentration: 1:10,000 dilution
# [23] = peptide region: H3 1-13, peptide modifications: H3T3ph H3K9ac, binder concentration: 1:2,000 dilution
# [24] = peptide region: H3 1-13, peptide modifications: H3T3ph H3K9ac, binder concentration: 1:10,000 dilution
binder,measurement,setting,value
ARTKQTARKSTGG [H3 1-13 A R T K Q Tph A Rme2a K S T G G],peptide microarray binding signal,"[1]; peptide region: H3 1-13, peptide modifications: H3T6ph H3R8me2a, binder concentration: 50 nM",0.00677 ± 0.00082
same,peptide microarray binding signal,"[1]; peptide region: H3 1-13, peptide modifications: H3T6ph H3R8me2a, binder concentration: 500 nM",0.0179 ± 0.002
same,peptide microarray binding signal,"[2]; peptide region: H3 1-13, peptide modifications: H3T6ph H3R8me2a, binder concentration: 10 nM",0.00961 ± 0.00061
same,peptide microarray binding signal,"[2]; peptide region: H3 1-13, peptide modifications: H3T6ph H3R8me2a, binder concentration: 100 nM",0.054 ± 0.0051
same,peptide microarray binding signal,[3]; [5],0.00166 ± 0.00015
same,peptide microarray binding signal,[3]; [6],0.0012 ± 1.2e-05
same,peptide microarray binding signal,[4]; [5],0.00384 ± 0.00058
same,peptide microarray binding signal,[4]; [6],0.00185 ± 6.1e-05
ARTKQTARKSTGG [H3 1-13 A R Tph K Q T A R K S T G G],peptide microarray binding signal,"[1]; peptide region: H3 1-13, peptide modifications: H3T3ph, binder concentration: 50 nM",0.01044 ± 0.0001
same,peptide microarray binding signal,"[1]; peptide region: H3 1-13, peptide modifications: H3T3ph, binder concentration: 500 nM",0.0136 ± 0.0015
same,peptide microarray binding signal,"[2]; peptide region: H3 1-13, peptide modifications: H3T3ph, binder concentration: 10 nM",0.0146 ± 0.00026
same,peptide microarray binding signal,"[2]; peptide region: H3 1-13, peptide modifications: H3T3ph, binder concentration: 100 nM",0.0137 ± 0.0036
same,peptide microarray binding signal,[3]; [7],0.00119 ± 5e-05
same,peptide microarray binding signal,[3]; [8],0.002568 ± 2.3e-05
same,peptide microarray binding signal,[4]; [7],0.00137 ± 6.5e-05
same,peptide microarray binding signal,[4]; [8],0.002998 ± 2.6e-05
QTARKSTGGKAPR [H3 5-17 Q T A R K S T G G K A P R],peptide microarray binding signal,"[1]; peptide region: H3 5-17, binder concentration: 50 nM",0.00796 ± 0.00026
same,peptide microarray binding signal,"[1]; peptide region: H3 5-17, binder concentration: 500 nM",0.00462 ± 0.00035
same,peptide microarray binding signal,"[2]; peptide region: H3 5-17, binder concentration: 10 nM",0.00376 ± 7.2e-05
same,peptide microarray binding signal,"[2]; peptide region: H3 5-17, binder concentration: 100 nM",0.00489 ± 0.00045
same,peptide microarray binding signal,[3]; [9],0.000982 ± 8.5e-05
same,peptide microarray binding signal,[3]; [10],0.00143 ± 0.00013
same,peptide microarray binding signal,[4]; [9],0.00242 ± 0.0011
same,peptide microarray binding signal,[4]; [10],0.00265 ± 0.00021
ARTKQTARKSTGG [H3 1-13 A R T K Q Tph A Rcit K S T G G],peptide microarray binding signal,"[1]; peptide region: H3 1-13, peptide modifications: H3T6ph H3R8cit, binder concentration: 50 nM",0.00461 ± 9.2e-05
same,peptide microarray binding signal,"[1]; peptide region: H3 1-13, peptide modifications: H3T6ph H3R8cit, binder concentration: 500 nM",0.00667 ± 0.00019
same,peptide microarray binding signal,"[2]; peptide region: H3 1-13, peptide modifications: H3T6ph H3R8cit, binder concentration: 10 nM",0.004536 ± 4e-05
same,peptide microarray binding signal,"[2]; peptide region: H3 1-13, peptide modifications: H3T6ph H3R8cit, binder concentration: 100 nM",0.00652 ± 0.00029
same,peptide microarray binding signal,[3]; [11],0.000396
same,peptide microarray binding signal,[3]; [12],0.000114 ± 1.3e-06
same,peptide microarray binding signal,[4]; [11],0.000332 ± 8.8e-06
same,peptide microarray binding signal,[4]; [12],0.000807 ± 2.5e-05
ARTKQTARKSTGG [H3 1-13 A R T K Q Tph A R K S T G G],peptide microarray binding signal,"[1]; peptide region: H3 1-13, peptide modifications: H3T6ph, binder concentration: 50 nM",0.004044 ± 1.6e-05
same,peptide microarray binding signal,"[1]; peptide region: H3 1-13, peptide modifications: H3T6ph, binder concentration: 500 nM",0.009 ± 0.00047
same,peptide microarray binding signal,"[2]; peptide region: H3 1-13, peptide modifications: H3T6ph, binder concentration: 10 nM",0.0046 ± 0.00047
same,peptide microarray binding signal,"[2]; peptide region: H3 1-13, peptide modifications: H3T6ph, binder concentration: 100 nM",0.0195 ± 0.002
same,peptide microarray binding signal,[3]; [13],0.000793 ± 7.5e-05
same,peptide microarray binding signal,[3]; [14],0.000285 ± 3.1e-06
same,peptide microarray binding signal,[4]; [13],0.000755 ± 2.9e-05
same,peptide microarray binding signal,[4]; [14],0.000288
ARTKQTARKSTGG [H3 1-13 A R T K Q Tph A R Kme2 S T G G],peptide microarray binding signal,"[1]; peptide region: H3 1-13, peptide modifications: H3T6ph H3K9me2, binder concentration: 50 nM",0.00674 ± 3.8e-05
same,peptide microarray binding signal,"[1]; peptide region: H3 1-13, peptide modifications: H3T6ph H3K9me2, binder concentration: 500 nM",0.0151 ± 0.00044
same,peptide microarray binding signal,"[2]; peptide region: H3 1-13, peptide modifications: H3T6ph H3K9me2, binder concentration: 10 nM",0.0226 ± 0.0028
same,peptide microarray binding signal,"[2]; peptide region: H3 1-13, peptide modifications: H3T6ph H3K9me2, binder concentration: 100 nM",0.0292 ± 0.0053
same,peptide microarray binding signal,[3]; [15],0.00732 ± 0.0017
same,peptide microarray binding signal,[3]; [16],0.0124 ± 0.0021
same,peptide microarray binding signal,[4]; [15],0.0419 ± 0.0095
same,peptide microarray binding signal,[4]; [16],0.0174 ± 0.00085
ARTKQTARKSTGG [H3 1-13 A R Tph Kme2 Q T A R K S T G G],peptide microarray binding signal,"[1]; peptide region: H3 1-13, peptide modifications: H3T3ph H3K4me2, binder concentration: 50 nM",0.00555 ± 0.0001
same,peptide microarray binding signal,"[1]; peptide region: H3 1-13, peptide modifications: H3T3ph H3K4me2, binder concentration: 500 nM",0.00891 ± 0.00073
same,peptide microarray binding signal,"[2]; peptide region: H3 1-13, peptide modifications: H3T3ph H3K4me2, binder concentration: 10 nM",0.0132 ± 0.0013
same,peptide microarray binding signal,"[2]; peptide region: H3 1-13, peptide modifications: H3T3ph H3K4me2, binder concentration: 100 nM",0.0916 ± 0.0043
same,peptide microarray binding signal,[3]; [17],0.0195 ± 0.0045
same,peptide microarray binding signal,[3]; [18],0.024 ± 0.0033
same,peptide microarray binding signal,[4]; [17],0.0022 ± 0.00054
same,peptide microarray binding signal,[4]; [18],0.00185 ± 8e-05
ARTKQTARKSTGG [H3 1-13 A R T K Q Tph A R Kac S T G G],peptide microarray binding signal,"[1]; peptide region: H3 1-13, peptide modifications: H3T6ph H3K9ac, binder concentration: 50 nM",0.00724 ± 0.00023
same,peptide microarray binding signal,"[1]; peptide region: H3 1-13, peptide modifications: H3T6ph H3K9ac, binder concentration: 500 nM",0.0156 ± 0.0012
same,peptide microarray binding signal,"[2]; peptide region: H3 1-13, peptide modifications: H3T6ph H3K9ac, binder concentration: 10 nM",0.0307 ± 0.002
same,peptide microarray binding signal,"[2]; peptide region: H3 1-13, peptide modifications: H3T6ph H3K9ac, binder concentration: 100 nM",0.0441 ± 0.0085
same,peptide microarray binding signal,[3]; [19],0.00995 ± 0.00061
same,peptide microarray binding signal,[3]; [20],0.00622 ± 0.00014
same,peptide microarray binding signal,[4]; [19],0.00527 ± 0.00089
same,peptide microarray binding signal,[4]; [20],0.00294 ± 0.00011
ARTKQTARKSTGG [H3 1-13 A R Tph K Q T A R Kme2 S T G G],peptide microarray binding signal,"[1]; peptide region: H3 1-13, peptide modifications: H3T3ph H3K9me2, binder concentration: 50 nM",0.0107 ± 0.00063
same,peptide microarray binding signal,"[1]; peptide region: H3 1-13, peptide modifications: H3T3ph H3K9me2, binder concentration: 500 nM",0.0409 ± 0.02
same,peptide microarray binding signal,"[2]; peptide region: H3 1-13, peptide modifications: H3T3ph H3K9me2, binder concentration: 10 nM",0.0306 ± 0.0047
same,peptide microarray binding signal,"[2]; peptide region: H3 1-13, peptide modifications: H3T3ph H3K9me2, binder concentration: 100 nM",0.0365 ± 0.018
same,peptide microarray binding signal,[3]; [21],0.0117 ± 0.0018
same,peptide microarray binding signal,[3]; [22],0.0191 ± 0.0097
same,peptide microarray binding signal,[4]; [21],0.0295 ± 0.0016
same,peptide microarray binding signal,[4]; [22],0.013 ± 0.0018
ARTKQTARKSTGG [H3 1-13 A R Tph K Q T A R Kac S T G G],peptide microarray binding signal,"[1]; peptide region: H3 1-13, peptide modifications: H3T3ph H3K9ac, binder concentration: 50 nM",0.00881 ± 0.00025
same,peptide microarray binding signal,"[1]; peptide region: H3 1-13, peptide modifications: H3T3ph H3K9ac, binder concentration: 500 nM",0.0147 ± 0.00088
same,peptide microarray binding signal,"[2]; peptide region: H3 1-13, peptide modifications: H3T3ph H3K9ac, binder concentration: 10 nM",0.0255 ± 0.0014
same,peptide microarray binding signal,"[2]; peptide region: H3 1-13, peptide modifications: H3T3ph H3K9ac, binder concentration: 100 nM",0.04 ± 0.0064
same,peptide microarray binding signal,[3]; [23],0.0124 ± 0.0018
same,peptide microarray binding signal,[3]; [24],0.00867 ± 0.00052
same,peptide microarray binding signal,[4]; [23],0.00523 ± 0.00022
same,peptide microarray binding signal,[4]; [24],0.00363 ± 0.00025
